Experimental findings from PubChem BioAssay (NCATS) are described below.

Molecules are shown by their SMILES. Records with an inconclusive call do not appear. Activity calls are given as the source filed them. Unless noted, calls come from the whole dose curve; as a rule, active = well fitted inhibition curve with a large enough effect; inconclusive = small, poorly fitted or top-dose-only effect; inactive = flat fitted curve, though single readings scatter.

A short description of assay [1]: qHTS profiling for inhibitors of Plasmodium falciparum proliferation (AID 504749).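 For activity, negative = inhibition: 0% = DMSO vehicle and full inhibition = artemisinin control.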 Note: nearly all actives have a fitted effect of over 60% in size. The note with it: P. falciparum in erythrocytes, SYBR Green DNA, 72 h, at 28.7 µM (top of the series). Put shortly: (§1)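 Parasite proliferation within erythrocytes, 72 h exposure. Endpoint: SYBR Green I fluorescence after overnight lysis at room temperature. Controls: 0.29 uM artemisinin, DMSO.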
For orientation: Quantitative high-throughput screening tests each substance at several concentrations.

For another assay, the system named is 3D7. The assay is described as above. The note with it: P. falciparum in erythrocytes, SYBR Green DNA, 72 h; series mostly up to 28.7 µM. Put shortly:
as §1

In a further assay the test system is 7G8. Described as above. As to conditions: P. falciparum in erythrocytes, SYBR Green DNA, 72 h; series mostly up to 28.7 µM. The gist of the method:
as §1

Another assay deals with AA1029. The assay is described as above. As to conditions: P. falciparum in erythrocytes, SYBR Green DNA, 72 h; series mostly up to 28.7 µM. Put shortly: as §1
The next assay deals with AS120. Described as above. As to conditions: P. falciparum in erythrocytes, SYBR Green DNA, 72 h; series mostly up to 28.7 µM. Put shortly: as §1
A further assay deals with ATS189. The description is as above. The note with it: P. falciparum in erythrocytes, SYBR Green DNA, 72 h; series mostly up to 28.7 µM. The gist of the method:
as §1

The next assay concerns ATS95. Described as above. As to conditions: P. falciparum in erythrocytes, SYBR Green DNA, 72 h; series mostly up to 28.7 µM. Put shortly: as §1
The next assay concerns C2A. The description is as above. As to conditions: P. falciparum in erythrocytes, SYBR Green DNA, 72 h; series mostly up to 28.7 µM. The gist of the method:
as §1

Another assay has as its system CP185. Described as above. The note with it: P. falciparum in erythrocytes, SYBR Green DNA, 72 h; series mostly up to 28.7 µM. Put shortly: as §1
The test system of the next assay is CP191. Described as above. The note with it: P. falciparum in erythrocytes, SYBR Green DNA, 72 h; series mostly up to 28.7 µM. Put shortly:
as §1

Another assay relates to CP192. The description is as above. As to conditions: P. falciparum in erythrocytes, SYBR Green DNA, 72 h; series mostly up to 28.7 µM. The gist of the method: as §1
The subject of a further assay is CP194. Described as above. As to conditions: P. falciparum in erythrocytes, SYBR Green DNA, 72 h; series mostly up to 28.7 µM. Put shortly: as §1
In another assay the test system is CP201. Described as above. The note with it: P. falciparum in erythrocytes, SYBR Green DNA, 72 h; series mostly up to 28.7 µM. The gist of the method: as §1
The test system of another assay is CP211. The description is as above. As to conditions: P. falciparum in erythrocytes, SYBR Green DNA, 72 h; series mostly up to 28.7 µM. The gist of the method:
as §1

A further assay relates to CP215. The description is as above. As to conditions: P. falciparum in erythrocytes, SYBR Green DNA, 72 h; series mostly up to 28.7 µM. The gist of the method:
as §1

For another assay, the system named is CP217. The assay is described as above. As to conditions: P. falciparum in erythrocytes, SYBR Green DNA, 72 h; series mostly up to 28.7 µM. Put shortly:
as §1

The next assay deals with CP237. Described as above. As to conditions: P. falciparum in erythrocytes, SYBR Green DNA, 72 h; series mostly up to 28.7 µM. The gist of the method: as §1
The next assay relates to CP238. The description is as above. The note with it: P. falciparum in erythrocytes, SYBR Green DNA, 72 h; series mostly up to 28.7 µM. Put shortly: as §1
The nature of assay [2]: qHTS for identification of novel therapeutic agents for treatment of microphthalmiaassociated transcription factor (MiT) renal cell carcinoma (RCC) (AID 1963991; calls by dose curve). As to conditions: CellTiter-Glo, 48 h; for z-score: stronger effect = lower value. The gist of the method:
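Curves over 11 concentrations were fitted to CellTiter-Glo luminescence, scaled between empty wells (0%) and DMSO (100%) viability. Cells were UOK109, UOK124 and UOK145 TFE3-fusion RCC lines at 500/well, exposed 48 hours at 37 C.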

Where [3] appears, read: TFE3-RCC UOK109 viability, measured here: UOK109 Z-AUC.
Where [4] appears, read: TFE3-RCC viability, measured here: UOK124 Z-AUC.
Where [5] appears, read: TFE3-RCC viability, measured here: UOK145 Z-AUC.
Potency is the fitted concentration of half-maximal effect.

Turning to `Cc1ccc(Cl)c(O)c1`, the activity, negative = inhibition was 9.64% (inactive) in assay [1] (parasite line A) and 15% (inactive) in assay [1] (parasite line B). Also, the Potency result with 3D7, in the assay on 7G8, in the assay on AA1029, with AS120, in the assay on ATS189 and in the assay with ATS95 was “inactive” each time. For the same compound, the Potency entry in the assay with C2A, with CP185, with CP191, with CP192, in the assay on CP194 and in the assay on CP211 was “inactive” each time. The Potency entry with CP215, in the assay on CP217, with CP237 and with CP238 was “inactive” throughout. Also, the call in the assay with CP201 was inactive.
`CC(O)=C(C#N)C(=O)Nc1cc(Br)ccc1Br`: the z-score was 0.277 in assay [2] (setting [3]), 0.279 in [2] (setting [4]) and 0.63 in [2] (setting [5]).
In the case of `C[C@@]12OC(=O)[C@]1([C@@H](O)[C@@H]1C=CCCC1)NC(=O)[C@H]2CCCl`, the Potency in [2] (TFE3-RCC UOK109 viability) is 66.2 nM (active). Besides, the z-score was -1.51 in assay [2] (setting [3]), -3.3 in assay [2] (setting [4]) and -2.86 in [2] (setting [5]).
Turning to `COC(=O)c1cncn1C(C)c1ccccc1` (stereo not drawn), the Potency entry in the assay on CP192, with CP194, in the assay on CP211 and in the assay with CP215 was “inactive” each time. The compound was called inactive in the assay on CP201.
Regarding `CC(=O)OCC1=C(C(=O)O)N2C(=O)[C@@H](N)[C@@H]2SC1`, the z-score in assay [2] (setting [3]) was -1.76; in assay [2] (setting [4]) it was 0.735; in [2] (setting [5]) it was 1.3. Further, the Potency result with 3D7, in the assay with 7G8, in the assay on CP192, in the assay on CP194, with CP211 and in the assay with CP215 was “inactive” each time. The Potency result with CP237 was “inactive”. The outcome in the assay on CP201 was inactive.
For the compound `NC(=O)CN1CC(O)CC1=O` (stereo not drawn), the activity, negative = inhibition in assay [1] (parasite line A) is 3.26% (inactive); in assay [1] (parasite line B), 7.69% (inactive). Moreover, the Potency entry in the assay with 3D7, in the assay with 7G8, with AA1029, with AS120, in the assay with ATS189 and with ATS95 was “inactive” throughout. For the same compound, the Potency entry in the assay on C2A, in the assay on CP185, with CP191, in the assay on CP192, in the assay with CP194 and with CP211 was “inactive” throughout. Moreover, the Potency result in the assay with CP215, in the assay on CP217, in the assay with CP237 and with CP238 was “inactive” in each case. Besides, the compound was classed as inactive in the assay with CP201.
In the case of `C#C[C@]1(O)C=C[C@@H]2[C@@H]3CCC4=CC(=O)CC[C@@H]4[C@H]3CC[C@@]21CC`, the z-score in assay [2] (setting [3]) is 1.02; in assay [2] (setting [4]) it was 0.666; in [2] (setting [5]), -1.42.
Turning to `C[C@@H]1O[C@@H](O[C@@H]2C=C3CC[C@@H]4[C@@H](CC[C@]5(C)[C@H](c6ccc(=O)oc6)CC[C@@]45O)[C@@]3(C)CC2)[C@H](O)[C@H](O)[C@H]1O`, in assay [2] (TFE3-RCC UOK109 viability), the Potency was 20.9 nM (active). In addition, the z-score was -3.96 in assay [2] (setting [3]), -3.13 in assay [2] (setting [4]) and -3.36 in [2] (setting [5]).
As to `CN[C@@H]1C[C@@H](c2ccc(Cl)c(Cl)c2)c2ccccc21`, the Potency entry in the assay on 3D7, in the assay on ATS189, in the assay on C2A, with CP191, in the assay on CP192 and in the assay with CP238 was “inactive” in each case. In addition, the Potency in the assay on 7G8 was 10000 nM (active). The compound was classed as inactive in the assay with CP201.
On to `CCCCc1ccc(C(=O)O)nc1`, for which the activity, negative = inhibition was 0.211% (inactive) in assay [1] (parasite line A) and 1.46% (inactive) in [1] (parasite line B). Further, the Potency entry with 3D7, in the assay on 7G8, in the assay with AA1029, with AS120, in the assay on ATS189 and with ATS95 was “inactive” throughout. Moreover, the Potency result with C2A, in the assay with CP185, in the assay with CP191, with CP192, with CP194 and with CP211 was “inactive” throughout. In addition, the Potency result with CP215, with CP217, in the assay on CP237 and in the assay with CP238 was “inactive” in each case. Moreover, the outcome in the assay on CP201 was inactive.
On to `CC[N+]1(CCOC(=O)C(O)(c2ccccc2)c2ccccc2)CCCCC1`, for which the activity, negative = inhibition was -23.7% (inactive) in [1] (parasite line A) and -20.1% (inactive) in assay [1] (parasite line B). For the same compound, the Potency result in the assay on 3D7, in the assay on AS120, with ATS189, with ATS95, in the assay on C2A and in the assay on CP191 was “inactive” each time. Also, the Potency entry in the assay on CP192, in the assay with CP194, in the assay on CP211, in the assay on CP215, in the assay on CP217 and in the assay on CP237 was “inactive” throughout. Also, the outcome in the assay with CP201 was inactive.
Regarding `C[C@H]1CCCC=CC2C[C@H](O)C[C@@H]2[C@H](O)C=CC(=O)O1` (stereo partly drawn), the z-score in assay [2] (setting [3]) is -3.99; in assay [2] (setting [4]) it was -3.69; in [2] (setting [5]), -5.31.
On to `CCCCCCCCCC(CC)c1ccc(S(=O)(=O)O)cc1` (stereo not drawn), for which the activity, negative = inhibition was 4.98% (inactive) in [1] (parasite line A) and 0.132% (inactive) in assay [1] (parasite line B). The Potency entry in the assay on 3D7, in the assay with 7G8, in the assay on AA1029, in the assay on AS120, in the assay with ATS189 and in the assay with ATS95 was “inactive” in each case. For the same compound, the Potency result in the assay on C2A, in the assay on CP185, in the assay with CP191, in the assay with CP192, with CP194 and in the assay with CP211 was “inactive” in each case. Moreover, the Potency entry in the assay on CP215, in the assay with CP217, in the assay on CP237 and in the assay on CP238 was “inactive” in each case. In addition, the outcome in the assay on CP201 was inactive.
`c1ccc(C2(c3ccccc3)CC2C2=NCCN2)cc1` (stereo not drawn): the activity, negative = inhibition in assay [1] (parasite line A) was -23% (inactive); in [1] (parasite line B), -12.8% (inactive). Besides, the Potency result in the assay on 3D7, with AA1029, in the assay with AS120, in the assay on ATS189, in the assay with ATS95 and in the assay on C2A was “inactive” in each case. In addition, the Potency result in the assay on CP185, in the assay on CP192, in the assay with CP194, with CP211, in the assay with CP215 and with CP217 was “inactive” each time. Further, the Potency entry in the assay on CP237 and in the assay on CP238 was “inactive” in each case. Also, the outcome in the assay on CP201 was inactive.
Consider `CC[C@@H]1[C@@H](C)O[C@@](O)([C@@H](C)[C@H](O)[C@H](C)[C@H]2OC(=O)C=CC=C[C@@H](C)[C@@H]([C@@H](C)[C@@H](O)[C@H](C)[C@@]3(O)C[C@H](O[C@H]4C[C@H](O)[C@H](O)[C@H](C)O4)[C@H](CC)[C@@H](C)O3)OC(=O)C=CC=C[C@@H]2C)C[C@H]1O[C@H]1C[C@H](O)[C@H](O)[C@H](C)O1`, for which, in assay [2] (TFE3-RCC UOK109 viability), the Potency is 1050 nM (active). The results for the z-score in [2] (setting [3]), in assay [2] (setting [4]) and in [2] (setting [5]) were -1.85, -2.49 and -1.57, respectively.
